# Screens as filed in PubChem BioAssay.
# CF NFkB block: inhibitors of cystic fibrosis induced NF-kB. AID 588850. inhibition, % at 5 µM. 360,000 compounds, 0.86% hits. KKLEB NF-kB-GFP reporter, PAF-induced, GFP fluorescence overnight;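 active = at least 50% inhibition at 5 µM, scaled per plate between neutral and stimulator controls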;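 also: PAF is a Pseudomonas aeruginosa culture filtrate used as stimulus; plate controls were PAF-stimulated DMSO wells for no effect and unstimulated DMSO wells for full effect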
# HIF-2a block: blocks HIF-2a reporter activity; 360,000 compounds, 0.72% hits; inhibition, % at 18.8 µM; 786-0 RCC cells HIF-2a reporter, luciferase luminescence, overnight;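 active = inhibition of the luminescence signal of 40% or more relative to plate controls, in a single-dose primary screen at 18.75 µM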
# Peg3 prom inh: reduces Peg3 promoter-driven luciferase expression in HeLa; 360,000 compounds, 1.7% hits; inhibition, % at 20 µM; HeLa PEG-Prom luciferase reporter, luminescence, overnight;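 active = inhibition of at least 50% at 20 µM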
# KKLEB tox: reduces viability of KKLEB cystic fibrosis airway cells; 360,000 compounds, 0.36% hits; KKLEB CF airway cells viability, ATPlite luminescence, overnight; active compounds read low; cells stimulated with P. aeruginosa culture filtrate; activity change (cytotoxicity), % at 5 µM;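 active = corrected activity change at or below -50% at 5 µM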
# Mdm2 MdmX PPI: inhibitors of human Mdm2/MdmX interaction. O15151+Q00987. SaOS-2 split-luciferase Mdm2/MdmX complementation, luminescence. inhibition, % at 8 µM. 330,000 compounds, 3% hits. AID 485346;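 active = inhibition of at least 50% at 8 µM in the primary screen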
# ABHD5-PLIN5 inh: ABHD5-PLIN5 protein interaction inhibition; Q00G26+Q8WTS1; Split G. princeps luciferase complementation, luminescence, 4 h; inhibition, % at 4 µM; 360,000 compounds, 0.78% hits;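 active = inhibition above the mean inhibition across every tested compound plus 3 SD, cut at about 22% in these data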;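 also: 0% = DMSO only wells and the 100% control is not disclosed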
# Target sequence (Q00G26 whole entry, looked up): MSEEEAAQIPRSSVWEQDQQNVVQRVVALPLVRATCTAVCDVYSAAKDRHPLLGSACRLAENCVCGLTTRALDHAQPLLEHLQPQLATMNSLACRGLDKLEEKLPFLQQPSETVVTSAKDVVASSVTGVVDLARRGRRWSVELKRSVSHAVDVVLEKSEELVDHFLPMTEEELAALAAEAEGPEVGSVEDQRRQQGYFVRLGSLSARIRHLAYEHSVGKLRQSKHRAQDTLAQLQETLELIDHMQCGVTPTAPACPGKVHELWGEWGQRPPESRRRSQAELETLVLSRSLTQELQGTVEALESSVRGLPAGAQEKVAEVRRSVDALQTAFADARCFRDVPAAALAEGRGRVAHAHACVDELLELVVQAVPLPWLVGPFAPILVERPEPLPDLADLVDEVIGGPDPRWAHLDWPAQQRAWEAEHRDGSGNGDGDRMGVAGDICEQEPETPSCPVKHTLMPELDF
# Target sequence (Q8WTS1 whole entry, looked up): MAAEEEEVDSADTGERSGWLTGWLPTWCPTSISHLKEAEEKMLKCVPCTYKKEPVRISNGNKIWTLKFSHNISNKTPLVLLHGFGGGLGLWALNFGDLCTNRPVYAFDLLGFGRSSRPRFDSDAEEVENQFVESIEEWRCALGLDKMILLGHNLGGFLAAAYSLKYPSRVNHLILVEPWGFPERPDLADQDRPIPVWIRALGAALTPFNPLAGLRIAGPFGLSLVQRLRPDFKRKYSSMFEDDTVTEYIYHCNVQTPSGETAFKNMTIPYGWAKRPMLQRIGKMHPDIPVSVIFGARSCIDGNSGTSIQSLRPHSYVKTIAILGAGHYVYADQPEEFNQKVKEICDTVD
# * hit, by the source's call; · = not tested or not shown. This is a sample that favours compounds with a hit; in the whole collection about 4.6% have one here.
SMILES,CF NFkB block,HIF-2a block,Peg3 prom inh,KKLEB tox,Mdm2 MdmX PPI,ABHD5-PLIN5 inh
Cc1onc(-c2c(F)cccc2Cl)c1C(=O)Nc1sc2c(c1C(N)=O)CCC2,-5.7,-3.1,51.9*,-3.8,38.3,-0.5
C=CC[C@H](CC(=O)N(CCO)Cc1ccccc1)C(=O)N[C@@H](COC(=O)[C@@H](CC=C)CC(=O)OC(C)(C)C)Cc1c[nH]c2ccccc12,13.7,-0.4,28.6,2.1,48.9,-0.6
COc1cccc(NC(=S)N2CCN(C)CC2)c1,11.1,12.3,9.3,2.3,3.5,-0.4
CCOc1ccc(OCC(=O)Nc2nccs2)cc1,-1.6,37.6,59.0*,-8.6,-45.6,1.1
O=C(Nc1nc(-c2cc(Cl)sc2Cl)cs1)c1cccs1,-9.8,-253.7,-202.0,9.0,22.9,-1.8
COc1ccc(-n2c(C)cc(/C=C3/SC(=S)N(C)C3=O)c2C)cc1,-17.5,-121.0,-253.6,5.6,·,0.7
O=C(Nc1ccc(OC(F)F)c(Cl)c1)Nc1ccc2c(c1)OCO2,40.4,-203.0,-107.5,9.1,40.0,-14.8
COc1ccc(CN2C(=O)CSCC2=O)cc1OC,-3.7,13.4,12.1,-3.8,-13.2,-4.1
COc1ccc(/C=N/NC(=O)c2ccc(CSc3nc(C)cc(C)n3)cc2)cc1O,9.0,20.6,14.3,-0.6,5.3,0.2
CCN(CC)C(=O)[C@H]1C[C@H](CC(=O)NCC23CC4CC(CC(C4)C2)C3)C(=O)N2CCc3c([nH]c4ccc(Cl)cc34)[C@]12C,25.2,-6.7,59.5*,-6.0,47.8,-0.8
C[C@H]1CN([C@@H](C)CO)C(=O)CCCn2nncc2CO[C@H]1CN(C)C(=O)Nc1ccc2c(c1)OCO2,9.3,-27.4,-0.7,-3.6,·,0.9
O=C(CCc1ccccc1)OCCN1CCOCC1,-10.0,-1.0,-13.2,9.7,5.8,-0.5
CSc1cc(-c2ccccc2)n(C)c(=O)c1C#N,-20.5,-1.4,-2.7,-1.9,3.8,-2.2
Cn1cc(C(=O)CCl)c2ccccc21,54.3*,9.3,50.0*,-15.4,·,12.3
O=C(COc1ccccc1[N+](=O)[O-])Nc1ccc(N2CCN(C(=O)c3cccs3)CC2)cc1,-19.2,-15.3,104.3*,-18.0,14.3,-1.9
O=C(c1ccc(Cl)cc1)c1c[nH]c(C(=O)C(Cl)(Cl)Cl)c1,-3.2,-7.0,58.4*,2.1,28.7,-0.4
Nc1ccc(-c2nc3ccccc3[nH]2)cc1,-15.5,-67.9,-244.2,-11.4,-38.1,-3.1
CN(C)S(=O)(=O)c1ccc(C(=O)N2CCN(S(=O)(=O)c3ccc4c(c3)OCCO4)CC2)cc1,-2.0,3.4,0.9,10.1,·,1.9
C[C@H](NC(=O)c1ncn2c1C(=O)NC[C@@H]2C)C(=O)OC(C)(C)C,2.0,9.3,-0.6,-0.2,·,-2.3
Cc1ccc(O)c(CNc2cccc3cccnc23)c1,9.3,-3.6,-24.0,13.0,11.3,1.0
O=C(Nc1ccc(Cl)c(Cl)c1)Nc1nnc(-c2ccncc2)s1,75.7*,4.1,24.2,-56.3*,·,-3.7
COc1ccc(Cn2cc(CN3CC(N4CCCCC4)CS3(=O)=O)nn2)cc1 (stereo not drawn),·,-1.3,·,·,·,-5.3
O=C(Nc1cccc2ncccc12)c1ccc([N+](=O)[O-])o1,26.5,22.6,51.4*,5.5,1.9,-3.6
COC(=O)C1=C(CN2CCc3ccccc32)NC(=O)NC1c1cc(C)ccc1C (stereo not drawn),21.4,15.2,36.4,11.6,6.6,-0.9
COc1cc(C(=O)C(=O)N2CCN(c3ccccc3)CC2)cc(OC)c1OC,·,8.4,·,·,·,-6.2
Cc1ccc(NC(=O)c2csc(-c3ccccc3)c2C)cc1,7.4,18.3,29.7,-53.9*,·,-5.4
COC(=O)c1ccccc1S(=O)(=O)N(Cc1ccco1)Cc1cc2cc(OC)ccc2[nH]c1=O,-20.0,-7.2,32.5,-3.3,9.3,17.7
CCOc1ccc(C2=Nn3c(nnc3-c3ccco3)SC2)cc1,-3.0,-9.0,25.5,-68.5*,36.3,-1.1
O=[N+]([O-])c1cc(S(=O)(=O)N2CCCC2)ccc1O,-11.3,19.3,0.0,4.1,2.5,1.3
CN1C(=O)N(CC(=O)N2CCN(S(=O)(=O)c3ccc4c(c3)CCC4)CC2)C(=O)C12CCCCC2,9.9,11.0,-4.7,-4.7,23.0,-7.9
